# Sampled rows, rich in hits. Any-hit rate of the full collection: about 6.9%.
# Vif-APOBEC3F blk: blocks the Vif interaction with APOBEC3F. HeLa A3F-eYFP + Vif (tagged APOBEC3F with the HIV-1 protein that degrades it), YFP fluorescence increase. Potency, µM (highest dose often 46.1 µM), without a hit: at the highest dose activity, negative = active. 0.2% of 390,000 active. AID 602313; further: potency means the concentration at half of the fitted maximal effect; % of control where 0% means no effect; nearly all actives have a fitted effect of over 65% in size
#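 HeLa cells stably expressing Vif plus C-terminally eYFP-tagged A3F were seeded, incubated overnight at 37 deg C, dosed with compound, incubated overnight again at 37 deg C. Yellow fluorescence (Ex 488/Em 500-530) reported blocked Vif-mediated A3F-eYFP degradation.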
# IL-1B inflam inh: blocks inflammasome-driven IL-1 beta release. activity change, % at 57.5 µM. AID 743279. THP-1 LPS/ATP IL-1B secretion, AlphaLISA, 16 h; hits give low values. 4.7% of 360,000 active; in the data active means activity change below about -50%; inconclusive means mostly about -30% to -49%; further: on the % scale 0 is the no-effect control and ±100 the full control effect
#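 THP-1 cells pretreated 1 hr with compounds (up to 57.5 uM final), then stimulated with LPS (250 ng/mL final) plus ATP (1.25 mM final); secreted IL-1B measured by AlphaLISA after 16 hr, decreased signal indicating inhibition.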
# SW480 rereplic: inducers of DNA re-replication in SW480 colon cancer cells; SW480 DNA re-replication, Hoechst DNA content imaging, 48 h; Potency, µM (doses to about 46.1 µM), without a hit: at the highest dose re-replication activation, hits mostly activators; 1.8% of 340,000 active; AID 624297; further: potency means the concentration at half of the fitted maximal effect; % of control where 0% means no effect; nearly all actives have a fitted effect of over 55% in size
#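 Per well, 250 cells were exposed to pinned compound for 48 hr. Nuclear DNA was visualised with Hoechst (40 min, 37 C) and total object intensity recorded by fluorescence scanning.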
# Giardia kill: Giardia lamblia killing; Giardia lamblia trophozoite viability; activity change, % at 7.66 µM, hits read low; 0.15% of 340,000 active; in the data active means activity change below about -80%; inconclusive means between about -30% and that limit;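 further: parasites exposed to compound for two days anaerobically before the ATP read; on the % scale 0 is the no-effect control and ±100 the full control effect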
#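 Anaerobic 48 hrs incubation at 37 deg C of 100 trophozoites/well with test compounds; ATPLite 1-Step luminescence, 15-30 min RT, reports cellular ATP as viability.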
# Vif-A3G inh: blocks the Vif interaction with human APOBEC3G; 0.076% of 410,000 active; Potency, µM (highest dose often 46.1 µM), without a hit: top-dose activity, negative = active, most hits filed as inhibitors; HeLa A3G-eYFP + Vif (tagged APOBEC3G with the HIV-1 protein that degrades it), YFP fluorescence, overnight; Q9HC16; AID 602310; further: potency means the concentration at half of the fitted maximal effect; on the % scale 0 is the no-effect control and ±100 the full control effect; nearly all actives have a fitted effect of over 60% in size
# Target sequence (Q9HC16 whole entry, looked up): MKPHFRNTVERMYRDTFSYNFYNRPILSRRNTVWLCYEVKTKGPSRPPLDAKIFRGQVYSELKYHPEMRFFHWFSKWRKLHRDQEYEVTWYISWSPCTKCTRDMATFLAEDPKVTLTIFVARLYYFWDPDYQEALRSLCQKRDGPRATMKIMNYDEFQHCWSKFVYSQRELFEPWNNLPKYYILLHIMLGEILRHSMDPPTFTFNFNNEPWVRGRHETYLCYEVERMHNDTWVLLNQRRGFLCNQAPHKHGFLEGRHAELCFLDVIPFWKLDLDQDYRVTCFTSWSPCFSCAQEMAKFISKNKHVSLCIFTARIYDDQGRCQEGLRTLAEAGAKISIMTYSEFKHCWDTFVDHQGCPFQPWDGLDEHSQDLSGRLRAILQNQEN
#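 HeLa cells stably expressing Vif and C-terminally eYFP-tagged A3G, seeded overnight at 37 deg C, then exposed to compound by pintool overnight at 37 deg C. Rise in yellow fluorescence (Ex 488/Em 500-530, Acumen) marks blocked Vif-driven A3G degradation.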
# MCF10A rereplic: induces DNA re-replication in MCF 10a normal breast cells | Potency, µM (top dose mostly 46.1 µM), without a hit: at the top dose activity, positive = re-replication, most hits filed as activators | 2.9% of 350,000 active | MCF 10A DNA re-replication, Hoechst nuclear intensity, 48 h; further: potency means the concentration at half of the fitted maximal effect; % of control where 0% means no effect; nearly all actives have a fitted effect of over 50% in size
# Active calls of the source: *; i = inactive; u = inconclusive; x = not tested or not shown; [ ] = remark or other dose. Unless noted, the call rests on the fitted dose curve; in most records, active means well fitted curve in the direction sought with a large enough effect; inconclusive means small, poorly fitted or top-dose-only effect, or another doubt; inactive means no such curve, though single readings can be large; an effect the other way counts as inactive or inconclusive.
SMILES,Vif-APOBEC3F blk,IL-1B inflam inh,SW480 rereplic,Giardia kill,Vif-A3G inh,MCF10A rereplic
Cc1cc(C(=O)O/N=C(\N)c2ccc(C(C)(C)C)cc2)no1,4.2%,-21.3,-8.7%,8.1,1.0%,3.7%
COc1cccc(-c2cc(C(F)(F)F)nc(-n3nc(C)c(Br)c3C)n2)c1,-1.0%,x,x,x,-9.1%,x
Cn1nc([N+](=O)[O-])nc1Sc1nnc(-c2ccccc2)o1,4.5%,-95.7*,4.11µM*,0.3,u,u
COc1ccc2c(-c3cc4ccc(OCc5ccc(F)cc5)cc4oc3=O)cc(=O)oc2c1,1.3%,-8.9,-7.4%,4.4,-5.0%,1.84µM*
O=C(CN1CCN(c2cccc(C(F)(F)F)c2)CC1)NCc1ccccc1,-5.0%,-55.2*,0.6%,11.4,-3.6%,12.2%
CCOC(=O)/C(C#N)=C/c1ccc(-c2ccc(C)cc2)o1,-20.3%,x,x,x,1.7%,x
Cc1ccc(NC(=O)c2ccc(S(=O)(=O)NCc3ccco3)cc2)nc1,-18.4%,3.8,20.6µM*,25.0,u,u
C=C1SC(Nc2c(C)cc(C)cc2C)=NC12CCCCC2,1.7%,-68.6*,u,-4.7,-1.8%,u
CCc1[nH]nc2c1C(C(C)C)C(C#N)=C(N)O2 (centres undefined),0.0%,-83.5*,-6.4%,-3.9,-18.4%,u
CCOC(=O)N1CCN(C(=O)CSCc2ccc(Br)cc2)CC1,-1.1%,-60.3*,-0.8%,-14.9,0.0%,0.9%
CCOC(=O)c1sc2nc(C)nc(NCCc3ccccn3)c2c1C,4.2%,-54.7*,i[1.84 µM],2.3,-0.2%,26.5%
Cc1ccccc1C(=O)Nc1cccc(C(=O)OCc2cc(=O)n3c4c(sc3n2)CCCC4)c1,1.6%,x,x,x,3.9%,x
COc1ccc(/C=C/c2ccc(=O)n(Cc3ccccc3)n2)cc1,10.8%,-155.8*,-4.3%,7.9,-0.8%,20.6µM*
O=S(=O)(c1cccc(C(F)(F)F)c1)N1CCN(c2nc(-c3ccccc3)nc3ccccc23)CC1,x,x,x,-6.9,-2.4%,x
COc1ccc(NC(=O)N2CCCC(c3nc(-c4ccc(OC)cc4)no3)C2)cc1 (centres undefined),0.4%,-54.4*,5.3%,-16.1,-1.8%,17.7%
COc1ccc(NC(=S)NC(NC(=O)/C=C/c2ccccc2)C(Cl)(Cl)Cl)cc1 (centres undefined),-14.1%,-4.2,25.3%,18.9,-6.7%,u
CCc1ccc(C(=O)/C=C/c2cnn(C)c2C)s1,-7.7%,u,-8.6%,-3.2,1.7%,-1.2%
Cc1c2cnn(CC(=O)NCCc3ccccc3)c(=O)c2c(C)n1Cc1ccccc1Cl,-0.3%,x,x,x,4.8%,x
O=C1/C(=C/c2cccs2)NC(=S)N1C1CC1,-18.0%,-1.3,18.4µM*,-2.3,-2.5%,0.9%
CC1(C)SC2[C@@H](N=CN3CCCCCC3)C(=O)N2[C@H]1C(=O)O (some centres undefined),x,x,-9.6%,x,x,0.2%
O=C(CSC1=Nc2ccccc2C2=NC(Cc3ccccc3)C(=O)N12)Nc1cccc(Cl)c1 (centres undefined),3.6%,x,x,x,-7.4%,x
COc1cc2c(C#N)c(N3CCCCC3)nc(N)c2c(N)n1,-3.2%,u,-2.8%,-7.6,0.4%,u
COc1ccc(OC)c(NS(=O)(=O)c2ccc(N3CCCC3=O)cc2)c1,-22.7%,63.4,0.82µM*,8.5,u,u
CC(C)c1ccc(NC(=O)CSc2nnc(-c3ccccc3)n2C)cc1,x,x,x,x,-0.5%,x
Cc1cccc(-n2cnc3cc(C(=O)NC4CCCCCC4)ccc32)c1,-1.1%,x,x,x,-21.8%,x
SMILES,Vif-APOBEC3F blk,IL-1B inflam inh,SW480 rereplic,Giardia kill,Vif-A3G inh,MCF10A rereplic
Cc1ccc2nc(-c3ccc(NC(=O)COC(=O)c4ccco4)cc3)sc2c1,-11.5%,-50.6*,16.3%,-13.5,-17.2%,-3.6%
CCOC(=O)c1nnc(-c2ccccc2)nc1Oc1ccc(Cl)cc1,-12.0%,-71.0*,-3.8%,-1.6,-8.9%,u
NC(=S)Cc1ccccc1Cl,12.0%,-3.0,18.4µM*,-14.7,-2.7%,-0.4%
Cc1ccccc1Nc1ncnc2c1cnn2-c1ccccc1,-0.2%,-62.3*,0.2%,6.3,-2.3%,u
CCc1ccc(NCc2cc3ccc(OC)cc3n(CC(=O)Nc3ccccc3OC)c2=O)cc1,5.6%,x,x,x,-0.3%,x
Cc1ccccc1N(C(=O)c1snc(C(N)=O)c1N)C(C)C(=O)NC1CCCCC1 (centres undefined),0.8%,-1.6,-5.8%,13.8,-4.5%,u
COCCNc1nc(NCCOc2ccccc2)c2sc(-c3ccccc3)cc2n1,x,-107.5*,x,x,-8.9%,x
COc1ccc(C(OC(=O)c2cccs2)C(=O)NCC2CCCO2)cc1 (centres undefined),2.4%,-58.5*,6.5%,5.6,-0.4%,-15.3%
C=C1CCN(C(Cc2ccccc2)C(=O)O)S(=O)(=O)c2ccccc21 (centres undefined),x,x,x,2.5,3.7%,x
C=C(C(=O)c1ccccc1)C(C(=C)C(=O)c1ccccc1)c1ccc(OC)cc1,-28.6%,-61.4*,u,-12.4,u,u
Cn1cc(-c2cc3n(n2)CCC(=O)N3CC(=O)NCc2ccccc2)c2ccccc21,-9.8%,x,x,x,-0.1%,x
C[n+]1c2n(c3ccccc31)N=C(c1cc(C(C)(C)C)c(O)c(C(C)(C)C)c1)CS2,19.6%,-100.3*,u,-9.9,-7.2%,16.4µM*
CCC(C)NC(=O)COC(=O)c1cc([N+](=O)[O-])ccc1Sc1nc(C)cs1 (centres undefined),x,-17.3,5.2%[9.22 µM],-5.0,-0.9%,u
O=C(/C=C/c1ccc([N+](=O)[O-])cc1)Nc1cccnc1,x,-6.8,-12.5%,u,-0.2%,8.0%
O=C(CN1CCN(c2ccccc2F)CC1)NCc1ccc(Cl)cc1,0.7%,10.3,u,19.5,5.7%,-12.0%
CC1(C)Cc2c(c(N3CCOCC3)nc3sc(C(N)=O)c(N)c23)CO1,6.6%,-15.0,-2.2%,-15.2,-5.7%,4.2%

# Compound activity deposited in PubChem BioAssay by National Center for Advancing Translational Sciences (NCATS).
